The record followed here is PubChem BioAssay (NCI).

The panel holds about 83,000 compounds, 20% with a hit somewhere; the sample as a whole holds those more often.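 48-hour exposure, single concentration, 96-well plates; percent growth endpoint where 0 means no net growth. Active: below 10.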 Unmarked numbers belong to inactive results. Active and inactive are the calls of the source.

Test systems include HCT-15 colon; HT29 colon; SNB-75 CNS; SNB-19 CNS; U251 CNS; PC-3 prostate; SK-MEL-5 melanoma; UACC-62 melanoma; LOX IMVI melanoma; SK-MEL-28 melanoma; SK-MEL-2 melanoma; EKVX NSCLC; SN12C renal; UO-31 renal; TK-10 renal; ACHN renal; CAKI-1 renal; A498 renal; CCRF-CEM leukemia; MOLT-4 leukemia.
Common to all, as to test: NCI-60 one-dose screen, 48 h (100 = growth as untreated, 0 = no growth, -100 = all killed)
Common to all, as to settings: 10 µM unless noted

`COc1ccc(/C=C(\C#N)n2nnc3cc(F)c(F)cc32)cc1`: the growth was 29.9% with HCT-15 colon; 6.99% (active) in the assay on HT29 colon; 70.9% in the assay on SNB-75 CNS; 59.1% in the assay on SNB-19 CNS; 72.4% in the assay with U251 CNS; 41.2% in the assay on PC-3 prostate. Besides, the growth with SK-MEL-5 melanoma was 52.2%; in the assay on UACC-62 melanoma, 29.6%; in the assay with LOX IMVI melanoma it was 47.1%; with SK-MEL-28 melanoma it was 58.1%; with SK-MEL-2 melanoma it was 50.9%; in the assay with EKVX NSCLC it was 51.9%. For the same molecule, the growth with SN12C renal is 58.9%; in the assay on UO-31 renal it was 52.8%; in the assay with TK-10 renal, 72.4%; in the assay with ACHN renal, 55.4%; in the assay on CAKI-1 renal, 54.4%; with A498 renal, 76.2%. In addition, the growth with CCRF-CEM leukemia was 24.3%; in the assay with MOLT-4 leukemia it was 22.4%.
With `COC(=O)c1c(C)nc(C)c2c1C(=O)C(Br)=C(NCc1ccccc1)C2=O`, the growth was 11.6% with HCT-15 colon; 6.01% (active) with HT29 colon; 100% in the assay on SNB-75 CNS; 41.7% in the assay with SNB-19 CNS; 20.1% in the assay with U251 CNS; 16.1% with PC-3 prostate. The growth with SK-MEL-5 melanoma is -96.5% (active); with UACC-62 melanoma, -10.8% (active); with LOX IMVI melanoma, 6.45% (active); in the assay with SK-MEL-28 melanoma, 56.4%; in the assay on SK-MEL-2 melanoma, 27.2%; in the assay with EKVX NSCLC, 17%. The growth in the assay on SN12C renal was 8.24% (active); in the assay on UO-31 renal it was 46.1%; in the assay on TK-10 renal, 86.6%; with ACHN renal it was 36.9%; in the assay with CAKI-1 renal it was 51.8%; with A498 renal, 88.6%. Also, the values for the growth in the assay with CCRF-CEM leukemia and in the assay on MOLT-4 leukemia were 25.5% and 13.6%, respectively.
As for `CC1=NC2=Nn3c(c4cnn(-c5ccccc5)c4n/c3=N\N)NN2C(c2ccccc2)=C1`, the growth with HCT-15 colon was 99%; with HT29 colon, 98.6%; in the assay on SNB-75 CNS, 67%; with SNB-19 CNS, 98.4%; in the assay on U251 CNS, 99%; in the assay with PC-3 prostate it was 90.5%. Further, the growth is 91% with SK-MEL-5 melanoma; 77.6% in the assay on UACC-62 melanoma; 92% in the assay on LOX IMVI melanoma; 102% with SK-MEL-28 melanoma; 101% with SK-MEL-2 melanoma; 80.7% with EKVX NSCLC. Moreover, the growth in the assay on SN12C renal is -63.4% (active); with UO-31 renal, 70.3%; with TK-10 renal, 109%; with ACHN renal, 85.8%; in the assay on CAKI-1 renal it was 76.5%; in the assay with A498 renal, 91%. The growth is 101% in the assay on CCRF-CEM leukemia and 103% in the assay on MOLT-4 leukemia.
Take `O=C(/C=C/c1ccco1)Nc1ncc(Cc2cccc(C(F)(F)F)c2)s1`: the growth in the assay on HCT-15 colon was 10.9%; with HT29 colon, 3.46% (active); in the assay with SNB-75 CNS, -1.69% (active); with SNB-19 CNS it was 34.3%; in the assay on U251 CNS, 5.08% (active); in the assay on PC-3 prostate, 17%. Further, the growth in the assay with SK-MEL-5 melanoma is 12.5%; in the assay with UACC-62 melanoma, 5.19% (active); in the assay on LOX IMVI melanoma it was 5.43% (active); with SK-MEL-28 melanoma it was 46.4%; in the assay on SK-MEL-2 melanoma, 23.4%; with EKVX NSCLC, 25%. Besides, the growth with SN12C renal was 20.9%; with UO-31 renal it was 11.8%; in the assay with TK-10 renal it was 33.6%; in the assay with ACHN renal, 11.7%; in the assay with CAKI-1 renal it was 20.5%; in the assay on A498 renal it was -6.36% (active). For the same molecule, the growth in the assay with CCRF-CEM leukemia is 14.5%; with MOLT-4 leukemia it was 14%.
For `N=C(N)c1ccc(-c2ccc(-c3ccccc3)o2)cc1`, the growth was -62.1% (active) in the assay on HCT-15 colon; -76.5% (active) with HT29 colon; 19.8% with SNB-75 CNS; -16.9% (active) in the assay on SNB-19 CNS; -77.7% (active) in the assay with U251 CNS; -23.3% (active) in the assay with PC-3 prostate. For the same molecule, the growth with SK-MEL-5 melanoma is -80.6% (active); in the assay on UACC-62 melanoma, -70% (active); with LOX IMVI melanoma, -89.8% (active); in the assay with SK-MEL-28 melanoma, -61.1% (active); in the assay with SK-MEL-2 melanoma, -86.6% (active); with EKVX NSCLC it was -18.1% (active). The growth with SN12C renal is -39.5% (active); in the assay on UO-31 renal, -82.2% (active); in the assay on TK-10 renal it was -77.4% (active); with ACHN renal, -65.9% (active); in the assay on CAKI-1 renal, -1.49% (active); in the assay on A498 renal, -21.9% (active). The growth in the assay with CCRF-CEM leukemia is -39.4% (active); with MOLT-4 leukemia, -56.2% (active).
As for `CC(=O)N1N=C(c2ccc(Nc3nc(Nc4ccccc4)nc(Nc4ccccc4)n3)cc2)CC1c1cccc([N+](=O)[O-])c1` (stereo not given), the growth in the assay on HCT-15 colon was 110%; with HT29 colon it was 100%; with SNB-75 CNS, 79.7%; with SNB-19 CNS, 86.1%; in the assay on U251 CNS it was 97.7%; in the assay with PC-3 prostate it was 80.6%. Further, the growth with SK-MEL-5 melanoma was 87.4%; in the assay on UACC-62 melanoma, 84%; with LOX IMVI melanoma it was 86.9%; in the assay with SK-MEL-28 melanoma, 115%; with SK-MEL-2 melanoma it was 60.6%; with EKVX NSCLC, 77.3%. Moreover, the growth in the assay on SN12C renal is 96.3%; with UO-31 renal it was 63.9%; with TK-10 renal, 127%; in the assay with ACHN renal it was 94.2%; with CAKI-1 renal, 91.7%; with A498 renal, 94.5%. For the same molecule, the growth in the assay with CCRF-CEM leukemia was 94.3%; in the assay on MOLT-4 leukemia, 84.5%.
For the molecule `C#CCOC(=O)/C=C/c1cn(-c2ccccc2)nc1-c1ccc(OC)cc1`, the growth was 94.1% with HCT-15 colon; 83.2% with HT29 colon; 66.6% in the assay with SNB-75 CNS; 99.5% with SNB-19 CNS; 83.1% with U251 CNS; 83.4% with PC-3 prostate. In addition, the growth in the assay with SK-MEL-5 melanoma is 92%; in the assay on UACC-62 melanoma it was 85.4%; in the assay on LOX IMVI melanoma, 83.6%; with SK-MEL-28 melanoma it was 115%; in the assay on SK-MEL-2 melanoma, 90.4%; in the assay on EKVX NSCLC it was 93.4%. In addition, the growth with SN12C renal is 77.3%; in the assay on UO-31 renal, 54%; in the assay with TK-10 renal it was 91.6%; in the assay on ACHN renal it was 77%; with CAKI-1 renal, 67.6%; in the assay on A498 renal it was 81.7%. Further, the growth in the assay on CCRF-CEM leukemia was 97.5%; in the assay with MOLT-4 leukemia it was 75.8%.
Take `C[PH+](c1nc2ccccc2nc1[PH+](C)C(C)(C)C)C(C)(C)C.C[PH+](c1nc2ccccc2nc1[PH+](C)C(C)(C)C)C(C)(C)C.[Au+].[Cl-]` (stereo not given): the growth in the assay with HCT-15 colon was -80.9% (active); with HT29 colon, -100% (active); with SNB-75 CNS, -98.4% (active); in the assay on SNB-19 CNS it was -100% (active); in the assay on U251 CNS, -86.8% (active); with PC-3 prostate, -83.9% (active). Also, the growth with SK-MEL-5 melanoma was -100% (active); in the assay on UACC-62 melanoma, -79.5% (active); in the assay on LOX IMVI melanoma, -85.5% (active); in the assay on SK-MEL-28 melanoma it was -85% (active); with SK-MEL-2 melanoma it was -76.6% (active); with EKVX NSCLC, -82.5% (active). The growth in the assay on SN12C renal is -59.1% (active); in the assay on UO-31 renal, -90.9% (active); in the assay with TK-10 renal it was -91.6% (active); in the assay with ACHN renal, -97.1% (active); with CAKI-1 renal it was -93.4% (active); in the assay on A498 renal, -99.1% (active). Besides, the results for the growth in the assay on CCRF-CEM leukemia and in the assay with MOLT-4 leukemia were 12.2% and 8.3% (active), respectively.
